Key:
Assay type in all cases: functional
Plasmodium falciparum [1] = test: GSK_TCMDC: Inhibition of Plasmodium falciparum 3D7 in whole red blood cells, using parasite LDH activity as an index of growth. Test compounds present at 2uM
Plasmodium falciparum [2] = test: GSK_TCMDC: Inhibition of Plasmodium falciparum Dd2 in whole red blood cells, using parasite LDH activity as an index of growth. Test compounds present at 2uM
HepG2 = test: GSK_TCMDC: Percent inhibition of human HepG2 cell line. Test compounds present at 10uM.

| SMILES | Inhibition (Plasmodium falciparum [1]) [%] | Inhibition (Plasmodium falciparum [2]) [%] | Inhibition (HepG2) [%] |
| --- | --- | --- | --- |
| CCCCc1ccc(-c2ccc3[nH]c(C)c(Br)c(=O)c3c2)cc1 | 97 | 97 | 0 |
| COc1ccc(Nc2nccc(NCC(O)c3cccc(C(F)(F)F)c3)n2)cc1 (configuration not stated) | 98 | 33 | 22 |
| Nc1nc(N)c2cc(C(F)(F)F)ccc2n1 | 80 | 1 | 8 |
| N#Cc1ccc2[nH]c(-c3ccccc3)nc2c1 | 95 | 1 | 7 |
| COc1cc2nc(N3CCC(CNC(=O)c4ccc(C(C)=O)cc4)CC3)nc(N)c2cc1OC.O=C(O)C(F)(F)F | 96 | 15 | 10 |
| COc1ccc(CNC(=O)NC2CCN(c3ccnc(Nc4ccc(F)cc4)n3)CC2)cc1 | 87 | 4 | 16 |
| Cl.c1ccc(CC2=NCCN2)cc1 [TOLAZOLINE HYDROCHLORIDE] | 94 | 0 | 3 |
| Cl.O=c1cc(NCCCNC2CCOc3c(Cl)cc(Cl)cc32)[nH]c2ccccc12 (configuration not stated) | 100 | 88 | 0 |
| Nc1nccc2ccc(-c3cccc4ncccc34)cc12.O=C(O)C(F)(F)F | 98 | 94 | 40 |
| CC(=O)N1N=C(c2ccc(F)cc2)Sc2c1nc(-c1ccccc1)n2C(C)=O | 99 | 67 | 0 |
| CCCN(CC1CC1)c1nc(C)nc2c(-c3ccccc3)cc(C)cc12 | 96 | 78 | 72 |
| Cc1ccccc1C1CCN(C2CCC(NC(=O)/C=C/c3c(F)ccc(F)c3F)CC2)CC1 (configuration not stated) | 82 | 33 | 37 |
| COc1ccc(NC(=O)C2c3ccccc3C(=O)N(CC(C)C)C2c2cccs2)cc1OC (configuration not stated) | 100 | 98 | 6 |
| O=C(Nc1cc(F)cc(F)c1)N1CCOC(CCN2CCC(c3ccccc3)CC2)(c2ccc(Cl)c(Cl)c2)C1 (configuration not stated) | 91 | 69 | 31 |
| O=C(Nc1ccccc1Oc1ccccc1)NC1CCN(c2ccnc3cc(Cl)ccc23)C1.O=C(O)C(F)(F)F (configuration not stated) | 99 | 74 | 0 |
| Fc1ccc(Nc2ccnc3cc(-c4cccc(CNCCN5CCOCC5)c4)ccc23)c(Cl)c1 | 100 | 99 | 26 |
| N#Cc1cccc(C(=O)Nc2cccc(-c3ccc(CN4CCCC4)cc3)c2)c1.O=C(O)C(F)(F)F | 98 | 42 | 11 |
| CCCCCCN1CCC(NCc2cccc([N+](=O)[O-])c2)CC1.O=C(O)C(F)(F)F | 100 | 16 | 0 |
| CC(=O)Oc1cc(C)ccc1C1CCN(CCCCNC(=O)c2ccc(-c3ccc(C(F)(F)F)cc3)cc2)CC1 | 100 | 94 | 54 |
| COc1ccc(-c2csc(N(CCCN(C)C)C(=O)c3cc4c(C)nn(-c5ccccc5)c4s3)n2)cc1.Cl | 100 | 16 | 100 |
| O=C(Nc1cccc(-c2csc(NC(=O)c3ccc4ccccc4c3)n2)c1)c1ccc2ccccc2c1 | 89 | 35 | 3 |
| COc1c(OC)c(OC)c2ccccc2c1CCNCCCCNCCc1c(OC)c(OC)c(OC)c2ccccc12.CS(=O)(=O)O | 99 | 72 | 100 |
| COc1ccc(C(=O)NCc2ccccc2-c2ccc(C(C)(C)C)cc2)cc1O | 99 | 97 | 10 |
| Cc1ccc(NC(=O)c2ccc(CN3CCCN(Cc4cccc(O)c4)CC3)cc2)cc1C.O=C(O)C(F)(F)F | 98 | 25 | 33 |
| CNc1ccc(CNCc2ccc(-c3ccc(-c4nc5cccc(C)c5[nH]4)s3)cc2)cc1.O=C(O)C(F)(F)F | 100 | 94 | 29 |
| CN(C)CCNC(=O)NC1CN(c2ncnc3cc(-c4ccccc4)sc23)C1.O=C(O)C(F)(F)F | 100 | 39 | 7 |
| NC(=O)c1cnc2ccc(-c3cncs3)cc2c1Nc1ccc(F)c(Cl)c1 | 97 | 99 | 3 |
| NCCO.O=C(Nc1ccc([N+](=O)[O-])cc1Cl)c1cc(Br)cc(Cc2ccccc2)c1O | 84 | 96 | 75 |
| O=C(NCCOc1ccccc1)[C@H](Cc1ccccc1)Nc1ccnc(NCC2CCCCC2)n1.O=C(O)C(F)(F)F | 96 | 73 | 80 |

Reference: ChEMBL document CHEMBL1157539, “Thousands of chemical starting points for antimalarial lead identification” (Nature, 2010)
